The text below walks through data of PubChem BioAssay AID873 (PCMD, 2007).

Molecules are shown by their SMILES. The whole screen tested about 210,000 compounds, of which about 1,300 (0.62%) were called active. What follows is part of a selection rich in actives, with near analogues and random picks from the rest. A number with no mark means an inactive call.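 How the source made its calls: active means inhibition of 40% or more; inactive means the rest.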

The target of this assay is Kallikrein-5 (Homo sapiens) (UniProt Q9Y337). Kind of assay: inhibition of kallikrein 5 (hK5) activity – biochemical, 1536-well, primary screen (AID 873).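 Further: 0% = enzyme controls without compound and 100% = no-enzyme blanks.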 The settings on record: recombinant hK5, fluorogenic AMC substrate cleavage; at 5 µM; active compounds read high.
Sequence of Kallikrein-5 (Homo sapiens) (Q9Y337 67-293 limits assumed): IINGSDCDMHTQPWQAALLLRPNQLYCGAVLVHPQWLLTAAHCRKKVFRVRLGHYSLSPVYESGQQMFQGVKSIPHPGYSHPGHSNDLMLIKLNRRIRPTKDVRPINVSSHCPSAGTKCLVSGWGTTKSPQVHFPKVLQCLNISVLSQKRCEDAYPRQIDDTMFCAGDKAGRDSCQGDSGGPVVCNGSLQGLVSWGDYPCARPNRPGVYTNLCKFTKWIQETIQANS
In the case of `CCS(=O)(=O)c1cc([N+](=O)[O-])c(Sc2ccccc2N)s1`, the inhibition was 3.91%.
Under `C/C(=N\NC(=S)NCc1ccccc1)c1ccc(Cl)cc1` stands 56.7% (active).
Under `CCN1C(=O)/C(=c2\s/c(=C3\Sc4ccccc4N3C)c(=O)n2C)N(C)C1=S` stands 2.3%.
Under `COc1ccc(NS(=O)(=O)c2ccc(N3CCOCC3)c(NC(=O)c3ccccc3Br)c2)cc1` stands -3.92%; under `Cc1cccc(C)c1OCC(O)CN1CCCCC1` (stereo unspecified), -7.75%.
Take `Cc1cc(=O)oc2cc(OCC(=O)Nc3nnc(C4CC4)s3)ccc12`: the inhibition is 5.43%.
Under `O=C(Nc1ccccc1F)c1ccccc1-c1ccccc1` stands -10.7%; under `COc1ccc(C(=O)c2oc3ccc(Br)cc3c2NC(C)=O)cc1`, -25.1%; under `COCc1cc(=O)[nH]c(SC)n1`, 4.7%.
Under `O=C(O)Cc1ccc(NC(=O)C2CCCCC2C(=O)O)cc1` (stereo unspecified) stands 46.5% (active); under `CCOC(=O)c1ccc(NC(=O)c2cc(=O)[nH]c3ccccc23)cc1`, -1.31%; under `COc1ccc2oc(C)c(NC(C)=O)c2c1`, -13.5%.
For `CCN1CCN(c2nc(Nc3cccc(F)c3)nc(N)c2[N+](=O)[O-])CC1` the value was 1.83%.
As for `O=C(Nc1ccc(Oc2ccccc2)cc1)c1ccco1`, the inhibition was 69.2% (active).
Under `COc1ccc(N=C(C)c2sc3ccccc3c2O)cc1` stands 2.85%; under `CC(=O)c1ccc2c(c1)OCCOCCOc1ccc(C(C)=O)cc1OCCOCCO2`, -1.51%.
Turning to `Cc1ccc(-c2nc(SCC(=O)Nc3ccccc3OC(F)F)c3c(C)c(C(=O)O)sc3n2)cc1`, the inhibition is 0.7%.
For `O=C(O)Cc1ccc(-c2ccccc2)cc1` the value was -3.86%; for `O=C(NCCc1csc(-c2ccccc2)n1)c1ccccc1F`, 0.78%.
Under `CCC(C)OC(=O)C(C)Oc1ccc(-c2ccccc2)cc1` (stereo unspecified) stands 54.9% (active).
Under `O=c1c2c3c(sc2n(CCN2CCCC2)c(=O)n1Cc1ccccc1)CCCCC3` stands 8.67%.
Regarding `S=c1nc2ccccc2c2nc(-c3cccnc3)[nH]n12`, the inhibition is -1%.
Under `O=C(O)C1CCCCC1C(=O)Nc1ccc(Cl)cc1` (stereo unspecified) stands 2.31%; under `Cc1cc(C)nc(Nc2n[nH]c(-c3ccccc3N)n2)n1`, -1.46%; under `COc1cccc2c1OCC1COc3c(c(=O)n(C)c(=O)n3C)C21` (stereo unspecified), 50.2% (active).
For `Cc1ccnc(NC(=O)CCC(=O)N(CC(=O)NCc2ccccc2)Cc2ccco2)c1` the value was -56.9%.
Under `Cc1ccc(S(=O)(=O)N(C)CC(=O)OCC(=O)Nc2ccccc2)cc1` stands 2.05%; under `O=C(NCCOc1ccccc1)c1ccccc1`, -2.43%; under `COc1ccccc1N1CCN(CCCCOc2ccc(F)cc2)CC1`, 40.1% (active).
With `Cc1cc2c(cc1C)N(Cc1ccccc1)C1=NCCCN12`, the inhibition was -0.81%.
For the compound `CC1CC(C)(C)n2c(O)c(N=NC(N)=S)c3cccc1c32` (stereo unspecified), the inhibition is 50.7% (active).
On to `Cc1ccccc1Cn1c2ccccc2c2cnn(CC(=O)NCc3ccco3)c(=O)c21`, for which the inhibition was 1.05%.
For `CC(C)Cc1oc(C(=O)O)cc1CN` the value was -20.2%; for `Cc1ccc(-c2csc(-c3cc(C)on3)n2)cc1`, 44.8% (active).
For `Cc1[nH]n(C)c(=O)c1C(=O)c1c(-c2c(Cl)cccc2Cl)noc1C` the value was 5.65%; for `COC(=O)c1nc(NC(=O)c2ccc(Cl)cc2)n[nH]1`, -14.4%.
Take `CCc1nc2sc(C(=O)O)c(N)c2c2c1CCCC2`: the inhibition was -8.59%.
As to `COc1ccccc1-n1cnc2cc(NS(=O)(=O)c3ccccc3)ccc21`, the inhibition is 53.3% (active).
Under `O=C(NCC1CCCO1)/C(=C\c1ccco1)NC(=O)c1ccccc1` (stereo unspecified) stands -1.75%; under `Cc1nc(-c2ccc(Cl)cc2)sc1C1(C)CC(c2ccccc2F)=NO1` (stereo unspecified), 2.17%.
For `C=CCN(c1ccccc1C(=O)NCC(=O)OCC)S(=O)(=O)c1ccc(C)cc1` the value was -3.06%; for `C=CCN(C(=O)Nc1ccc2c(c1)nc(C)n2C)c1ccccc1`, 41% (active); for `COc1cc(NS(=O)(=O)c2ccccc2)ccc1-n1nc(C)cc1C`, -1.07%.
Under `CNC(=O)C(NC(=O)c1ccccc1)=C(C)C` stands 0.73%.
As for `Clc1ccc2nc(-c3ccccc3)nc(C(Cl)Cl)c2c1`, the inhibition was 0.33%.
For `COc1ccc(C(C(=O)NC(C)(C)C)N(C(=O)Cn2nnc3ccccc32)c2ccc(C(C)=O)cc2)cc1O` (stereo unspecified) the value was -4.08%.
For `COc1ccc(-c2noc(-c3ccc(C)cc3)n2)cc1` the value was -5.34%.
Under `O=C(O)c1ccccc1-c1ccccc1C(=O)Nc1cccc2ccccc12` stands 3.53%; under `COC(=O)c1nc(NC(=O)c2ccc(F)cc2)n[nH]1`, 1.4%.
Take `CSc1ccccc1C(=O)Nc1cccc(C(C)=O)c1`: the inhibition is 45% (active).
For `CSc1nc(-c2ccco2)nn1C(=O)CCc1ccccc1` the value was -9.9%; for `O=c1c(Cl)c(NC2CC2)cnn1-c1ccccc1`, -14.4%; for `COn1c(-c2ccc(Cl)cc2Cl)nc2ncccc21`, -1.75%.
For the compound `COc1cccc2c(O)cc(=O)n(C)c12`, the inhibition was -13.9%.
For `CCCc1cc(-c2nc(-c3ccc(C)cc3)cs2)ccn1` the value was -10.9%; for `O=C(Nc1ccccc1)N1CCN(C2c3ccccc3-c3ccccc32)CC1`, 1.85%.
Under `CC(C)CNc1ncnc2c1cnn2Cc1ccc(Cl)cc1` stands -1.93%; under `O=C(c1cccc(C(=O)N2CCc3ccccc32)n1)N1CCc2ccccc21`, -28.7%; under `CC(C)c1csc(CN2CCC(CO)(Cc3ccccc3)CC2)n1`, 40.6% (active).
Under `O=C(NN1C(=O)C2C3C=CC(C4CC34)C2C1=O)c1ccc(Cl)cc1` (stereo unspecified) stands -4.1%; under `Cc1nc2nc(SCC(=O)c3ccccc3)[nH]c2cc1Br`, 1.2%.
Turning to `O=C(O)c1ccc(/C=N/NC(=S)NCc2ccccc2)cc1`, the inhibition is -1.6%.
Under `COc1ccc(/C=C/c2nnc(NC(=O)C(C)C)s2)cc1` stands 0.65%.
For `COc1cc(C(=O)N2CCN(C/C=C/c3ccccc3)CC2)cc(OC)c1C` the value was 46.4% (active); for `CCSc1nc(C)nc2c1oc1ccccc12`, 2.97%; for `COCCNC(=O)Cn1cc(C(=O)c2cccs2)c2ccccc21`, -5.68%.
For `COC(=O)c1scc(S(=O)(=O)C(C)(C)C)c1-n1cccc1`, the inhibition was -2.13%.
For `Cc1ccc(Oc2nc(-c3ccccn3)nc3ccccc23)cc1` the value was -11.3%; for `C=CCc1ccc(OCC(O)CN2CCN(Cc3ccccc3)CC2)c(OC)c1` (stereo unspecified), -1.55%; for `CCOc1ccc(CN(Cc2ccco2)C(c2cccs2)c2nnnn2C(C)(C)C)cc1` (stereo unspecified), 9.28%.
Under `C=CCNc1cnn(-c2ccc(C)cc2)c(=O)c1Cl` stands 58% (active); under `Cc1cccc(N(C)C(=O)c2cc3c(=O)[nH]c4ccc(C)cc4c3s2)c1`, 1.34%.
Under `CS(=O)(=O)N(CC(=O)Nc1ccc(F)cc1F)c1cccc([N+](=O)[O-])c1` stands 62.8% (active); under `Clc1ccc(-c2cc(-c3ccccn3)on2)c(Cl)c1`, -3.93%.
`C/C(Cc1ccccc1)=N\NC(=O)CNC(=O)c1ccccc1Cl`: the inhibition was 47.7% (active).
For `CC1C(=O)NC(=O)C1c1ccccc1` (stereo unspecified) the value was 1.86%; for `COc1ccc(CCNC2=CC(=O)CC(C)(C)C2)cc1`, 0.99%; for `COC(=O)c1sc(C(F)(F)F)c(-c2ccccc2)c1S(=O)(=O)N(C)C`, 0.56%.
Under `O=C(CSc1nnc(-c2cccnc2)n1Cc1ccco1)c1ccc(Cl)cc1` stands -15.7%; under `C(=C\c1ccccc1)/CSc1nnc(-c2cccnc2)n1Cc1ccco1`, 59.8% (active); under `Cc1ccc(-c2csc(SCC(=O)Nc3cc(C)on3)n2)cc1`, -2.17%.
Under `CC(C)c1nc(SCC(=O)NC(=O)NC(C)(C)C)n[nH]1` stands -0.71%.
As for `Cc1cccc(NC(=O)c2ccc([N+](=O)[O-])o2)c1`, the inhibition was -2.56%.
As to `Cc1nnc(SCC(=O)N2CCc3ccccc3C2)s1`, the inhibition was 16.7%.
Under `COc1cc(C)nc(N2CCCC(C(=O)NCC(C)C)C2)n1` (stereo unspecified) stands 61.5% (active); under `COc1ccc(N2CCC(CNC(=S)Nc3c(C)cccc3C)C2)cc1` (stereo unspecified), -0.97%; under `COC(=O)c1nc(NC(=O)c2ccccc2)n[nH]1`, 45% (active).
For `COCc1cc(=O)[nH]c(-c2ccc(C(F)(F)F)cc2)n1` the value was -1.98%; for `CCOc1ccc(/C(O)=C2\C(=O)C(=O)N(c3ccc(OC)cc3)C2c2ccccc2[N+](=O)[O-])cc1` (stereo unspecified), -0.1%; for `Cc1ccc(-c2csc(NC(=O)c3cccs3)n2)cc1`, -16.5%.
For `Clc1ccc(-c2ncc3ccccn23)c(Cl)c1` the value was 2.07%; for `Cc1nc(Cl)c2oc3ccccc3c2n1`, 42.9% (active); for `O=C(Nc1ccccc1-c1nnn(CC(=O)N2CCN(c3ccccc3)CC2)n1)c1cccs1`, 8.06%.
As to `O=S(=O)(NCc1ccco1)c1cnc(Cl)c(Cl)c1`, the inhibition is 18.9%.
Consider `CS(=O)(=O)n1nc(-c2ccco2)nc1N`, for which the inhibition was -7.61%.
For `O=C(CNCCC1=CCCCC1)Nc1ccccc1N1CCCCCC1` the value was -0.35%; for `COc1ccc(Cl)cc1NC(=O)CCN1CCOCC1`, -1.88%; for `COc1cccc2c(C)c(C(=O)O)[nH]c12`, 90.6% (active).
For `COc1cc(C(=O)N2C(=O)c3cccc(N)c3C2=O)cc(OC)c1OC` the value was -10.2%; for `CCOc1ccccc1NC(=O)Nc1cc(OC)ccc1OC`, -0.87%.
For `COc1cccc(NC(=O)c2ccccc2SC)c1` the value was -2.44%.

One may read the inhibition as the change of the read-out against control, counted positive when it falls.
